Results: PubChem BioAssay AID504467 (National Center for Advancing Translational Sciences (NCATS), 2011)
The campaign covered roughly 330,000 compounds. About 7,700 (2.3%) were called active. A call without a number means that no potency is given here. Roughly 26% stayed inconclusive and do not appear here. The call rests on the fitted dose curve; in most records, active means well fitted inhibition curve with a large enough effect; inconclusive means small, poorly fitted or top-dose-only effect, or effect the other way; inactive means flat fitted curve, though single readings scatter. The sample as a whole holds a higher share of actives than the screen did.

Test: qHTS screen for small molecules that inhibit ELG1-dependent DNA repair in human embryonic kidney (HEK293T) cells expressing luciferase-tagged ELG1; further: nearly all actives have a fitted effect of over 55% in size
Details: HEK293T ELG1-luciferase reporter, luminescence, 16 h, DNA damage induced by 5-fluorouridine; series mostly up to 46.1 µM
Outline: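 HEK293T cells expressing luciferase-tagged ELG1 (2,000/well) received 5-Fluorouridine plus compound or DMSO for 16 hr at 37 °C. Luciferase was read by ONE-Glo luminescence after 30 min at room temperature.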
Potency means the concentration at half of the fitted maximal effect.

Structure (SMILES)	Potency
CCCOC(=O)c1[nH]c2c(c1C)C(=O)CC(c1cc(OC)c(OC)c(OC)c1)C2 (stereo not drawn)	5.17 µM (active)
Cn1c(SCC(=O)N/N=C/c2ccc(O)c(O)c2)nc2ccccc21	inactive
CCC(=O)Nc1ccc(S(=O)(=O)Nc2c(NC)c3ccccc3oc2=O)cc1	inactive
O=C1[C@H]2[C@@H](c3ccc(Cl)cc3)N3C(=O)N(c4cccc(F)c4)C(=O)[C@@]3(Cc3ccccc3)[C@H]2C(=O)N1C1CCCCC1	inactive
CC1CCC(NS(=O)(=O)c2ccc3c(c2)CC(=O)N3)CC1 (stereo not drawn)	inactive
CC(=O)NC(Cc1c[nH]c2ccccc12)C(=O)O (stereo not drawn)	inactive
CC(C)c1nc(N2CCOCC2)c(C#N)c2c1COC(C)(C)C2	inactive
CC(=O)c1c(C)[nH]c(C(=O)COC(=O)c2cccc(S(=O)(=O)N(C)c3ccccc3)c2)c1C	18.4 µM (active)
CC(C)c1ccc2oc(=O)cc(CN3CCN(Cc4ccccc4)CC3)c2c1	inactive
CCOC(=O)N1CCN(C(=O)c2ccc(S(=O)(=O)Nc3cccc(C(F)(F)F)c3)cc2)CC1	inactive
CCOC(=O)c1cccc(NC(=O)C2CCN(c3ncnc4c3nc3n4CCCCC3)CC2)c1	0.461 µM (active)
COc1cc2ccccc2cc1C(=O)Nc1ccc(N2CCOCC2)cc1	inactive
O=C(CSc1nnc(-c2cccs2)n1-c1ccccc1)NCc1ccco1	inactive
O=C(CSc1ccccc1)Nc1cccc(S(=O)(=O)N2CCCCC2)c1	inactive
COc1ccc(S(=O)(=O)N2CN(CCc3ccc(OC)c(OC)c3)c3nc4ccccc4nc32)cc1	inactive
CN(C)S(=O)(=O)c1cccc(NC(=O)Cc2ccsc2)c1	inactive
Cc1ccc(Nc2nc(N3CCOCC3)nc(N3CCOCC3)n2)cc1Cl	0.651 µM (active)
CCc1ccc(S(=O)(=O)N/N=C\c2ccc([N+](=O)[O-])o2)cc1	inactive
Cc1c(Cl)c([N+](=O)[O-])nn1Cc1ccc(C(=O)N/N=C\c2cc(Cl)ccc2O)o1	5.17 µM (active)
Cc1cc(C)c(S(=O)(=O)NCC(c2ccc3c(c2)OCO3)N2CCOCC2)c(C)c1 (stereo not drawn)	inactive
CCOc1ccc(NS(=O)(=O)c2ccc(C(=O)NCC(c3ccccc3OC)N3CCCC3)cc2)cc1 (stereo not drawn)	inactive
O=C(COC(=O)c1ccc(O)cc1O)c1ccc2c(c1)OCCO2	inactive
CCOc1ccc(NS(=O)(=O)c2ccc(C(=O)NC3CCN(Cc4ccccc4)CC3)cc2)cc1	inactive
COC(=O)c1[nH]c2cccc(C)c2c1NC(=O)CN1CCCc2ccccc21	18.4 µM (active)

Structure (SMILES)	Potency
COC(=O)c1cc(S(=O)(=O)N2CCN(c3cc(C)ccc3C)CC2)c[nH]1	inactive
CCN1CCN(C2CCCCC2NS(=O)(=O)c2ccc(Cl)cc2)CC1 (stereo not drawn)	inactive
CCOc1ccccc1NC(=O)Cn1nnc(C(=O)NCc2cccs2)c1N	inactive
O=c1oc2ccc(C#CC3(O)CCCCC3)cc2cc1-n1cc(-c2ccsc2)nn1	inactive
O=C(CN1CCN(c2ccccc2O)CC1)NC(=O)NCc1ccccc1	inactive
COC(=O)[C@@]12CCCN1[C@H](c1ccc(-c3ccc(F)cc3)c(OC)c1)[C@H]1C(=O)N(C)C(=O)[C@H]12	inactive
Cc1cccc(-c2nc3ccccc3c(=O)n2NC(=O)Cc2ccc(Cl)cc2)c1	inactive
O=C(O)c1cnn2c(C(F)(F)F)cc(-c3ccccc3)nc12	inactive
CCOC(=O)c1ccc(N/C(=N/S(=O)(=O)c2ccccc2)c2ccccc2)cc1	inactive
OC(CN=c1sc2ccccc2n1CC(O)COc1ccccc1)COc1ccccc1 (stereo not drawn)	20.6 µM (active)
CC(=O)NCCC(=O)Nc1cc(S(=O)(=O)N2CCCCC2)ccc1Oc1cccc(C)c1	inactive
C=CCn1c(SCC(=O)NC)nnc1C12CC3CC(CC(C3)C1)C2	inactive
O=C(CN1C(=O)NC2(CCCC2)C1=O)Nc1cc(C(F)(F)F)ccc1N1CCOCC1	inactive
O=C(c1cccs1)N1CCN(Cc2ccc3c(c2)OCO3)CC1	inactive
COc1cc(C(=O)NC2CCN(Cc3ccccc3)CC2)cc(Cl)c1OC(C)C	inactive
COc1ccc(-c2nc(N)ncc2-c2ccc(Cl)cc2)c(O)c1	inactive
CN(C(=O)Cn1nnc(-c2ccc(F)cc2)n1)C1CCS(=O)(=O)C1 (stereo not drawn)	inactive
CCOC(=O)c1c(-c2ccc(C)cc2)csc1/N=C(\C)C1=C(O)c2ccccc2C1=O	7.3 µM (active)
CCCCCc1c(C)nc(N2CCN(Cc3ccc4c(c3)OCO4)CC2)[nH]c1=O	inactive
Cc1ccccc1NC(=O)CSc1nc2ccc(Nc3nc(N4CCOCC4)nc(N4CCOCC4)n3)cc2s1	1.3 µM (active)
CN(c1ccc(OCC(=O)O)cc1)S(=O)(=O)c1ccc2ccccc2c1	inactive
CSc1ccccc1C(=O)OCC(=O)N1CCN(C(C)=O)CC1	inactive
O=C(Nc1nnc(C2=COCCO2)o1)c1ccc([N+](=O)[O-])s1	inactive
Cc1cc2occ(CC(=O)NNC(=O)c3ccccc3F)c2cc1C	inactive

Structure (SMILES)	Potency
CN(C)CCCNC(=O)c1ccc2[nH]c3ccccc3c2c1	inactive
Cc1cccn2c(=O)c(/C=C3\SC(=S)N(CC(C)C)C3=O)c(NCCCOC(C)C)nc12	inactive
Cc1ccc(NC(=O)C(C)OC(=O)Cc2c[nH]c3ccccc23)cc1S(=O)(=O)N1CCOCC1 (stereo not drawn)	18.3 µM (active)
CCCS(=O)(=O)N1CCCC(C(=O)N2CCN(c3ccccc3)CC2)C1 (stereo not drawn)	inactive
COc1ccc(C)cc1NC(=O)CCC(=O)Nc1nnc(C(F)(F)F)s1	inactive
C=CCn1c(SCC(=O)NCc2ccccc2)nnc1-c1cc(Br)ccc1O	13 µM (active)
O=C(O)c1ccccc1-c1ccccc1C(=O)Nc1cccc2ccccc12	inactive
CCOCCCN(C)C1CCN(C(=O)c2oc3ccccc3c2NC(=O)Cc2cccc([N+](=O)[O-])c2)CC1	inactive
CCOc1ccc(CCNC(=O)COC(=O)c2ccc(F)c(S(=O)(=O)N3CCOCC3)c2)cc1OCC	inactive
CC(=O)N1c2ccc(S(=O)(=O)N3CCCC(C(=O)Nc4ccc(C)cc4C)C3)cc2CC1C (stereo not drawn)	inactive
CCOC(=O)C1CCN(C(=O)Cn2nc(C)c3c(C)n(-c4ccccc4)nc3c2=O)CC1	inactive
O=C(c1ccccc1)c1ccc(C(=O)N2CCN(c3ccccc3)CC2)cc1	inactive
O=C(CC(O)(C(F)(F)F)C(F)(F)F)Nc1ccc(Cl)c(Cl)c1	4.11 µM (active)
Cc1ccc2c(c1)C1CN(C)CCC1N2S(=O)(=O)c1cccc(F)c1 (stereo not drawn)	inactive
O=C(NNS(=O)(=O)c1c(F)cc(F)c(Cl)c1F)C12CC3CC(CC(C3)C1)C2	inactive
CN(C)S(=O)(=O)c1cc(NC(=O)CN2C(=O)NC3(CCCc4ccccc43)C2=O)ccc1Cl (stereo not drawn)	25.9 µM (active)
COc1ccc(S(=O)(=O)Nc2ccc(S(=O)(=O)N3CCCCC3)cc2)cc1OC	inactive
COc1ccccc1C(=O)NCCn1cc(SCC(=O)NCc2ccco2)c2ccccc21	25.9 µM (active)
COc1cc2ccccc2cc1C(=O)N(CCN(C)C)c1nc2c(F)cccc2s1	inactive
CCOc1ccc(NC(=O)CN(C)C(=O)COc2cccc(CC)c2)cc1OCC	inactive
COc1cc(C(=O)NCCOC(=O)c2cccc(N(C)C)c2)cc(OC)c1OC	11.6 µM (active)
Cn1nccc1C(=O)N1CCCC(C(=O)c2ccc(Oc3ccccc3)cc2)C1 (stereo not drawn)	inactive
COc1ccc(C2=NS(=O)(=O)N(C)C(C(=O)NC(C)c3ccccc3)=C2)cc1 (stereo not drawn)	inactive
Cc1ccc(C)c(OCCC(=O)Nc2cccc(S(=O)(=O)N3CCCC3)c2)c1	inactive

Structure (SMILES)	Potency
O=C(/C=C/c1cn(-c2ccccc2)nc1-c1ccc2c(c1)OCCO2)NCCCN1CCOCC1	inactive
COCCCNc1nc2c(-c3cccc(C(F)(F)F)c3)nnn2c2ccccc12	inactive
Cc1noc(/C=C/N(C)C)c1S(=O)(=O)N1CCCC(C(=O)NCc2ccco2)C1 (stereo not drawn)	inactive
CCS(=O)(=O)c1ccc2oc(SCC(=O)N3c4ccccc4CC3C)nc2c1 (stereo not drawn)	23.1 µM (active)
COc1ccccc1N(C)C(=O)c1cc(S(=O)(=O)N2CCc3ccccc32)cn1C	inactive
O=C(CSc1nc2ccccc2c(=O)[nH]1)Nc1nc(-c2ccc(Br)cc2)cs1	inactive
COc1cccc(CNS(=O)(=O)c2ccc3c(c2)N(C(C)=O)CCS3)c1	inactive
CC1CCC(NC(=O)CN(C)S(=O)(=O)c2ccc3c(c2)c(=O)n(C)c(=O)n3C)CC1 (stereo not drawn)	inactive
CCCCn1c(N)c(N(CC(C)C)C(=O)c2ccc(-n3c(C)ccc3C)cc2)c(=O)[nH]c1=O	inactive
COc1ccc(-n2c(SCC(=O)Nc3sc4c(c3C#N)CCCC4)nnc2-c2ccc(O)cc2)cc1	18.4 µM (active)
O=C1CCCc2c1nc(-c1cccc(Cl)c1)n2O	inactive
CCN(CC)S(=O)(=O)c1ccc(N(C)Cc2ccc(C(F)(F)F)cc2)nc1	inactive
CCOC(=O)C1=C(C)N(C[C@@H]2CC[C@@H](Cc3ccc(-c4ccccc4)cc3)O2)C(=O)NC1c1ccc([N+](=O)[O-])cc1 (stereo partly drawn)	inactive
COc1cc(C(=O)NCc2ccncc2)cc(Br)c1OCc1ccccc1	14.6 µM (active)
COc1ccccc1-n1cnc2cc(C(=O)NCC3CCCO3)ccc21 (stereo not drawn)	inactive
COc1ccc(OC)c(C(=O)c2ccc(Cl)cc2)c1	inactive
CCC(=O)Nc1ccc2c(c1)nc(CCN1CCN(c3ccccn3)CC1)n2C	inactive
COCCCNC(=O)CNC(=O)c1nn(-c2ccc(OC)cc2)c(=O)c2ccccc12	inactive
O=C(O)c1ccccc1C(=O)Nc1nc(-c2ccccc2)cs1	inactive
CCOCc1c(C(=O)N2CCN(Cc3ccc(Br)s3)CC2)oc2ccccc12	inactive
Cc1c(C(=O)Nc2ccccc2Cl)oc2ccc(S(=O)(=O)N3CCC4(CC3)OCCO4)cc12	3.66 µM (active)
